The campaign covered roughly 310,000 compounds. About 18,000 (5.8%) were called active. About 22% were inconclusive and are not listed. This is one part of a sample in which actives are shown more often than they occur. The call rests on the fitted dose curve; in most records, active means well fitted inhibition curve with a large enough effect; inconclusive means small, poorly fitted or top-dose-only effect, or another doubt; inactive means no such curve, though single readings can be large or run the other way.
Assay: Primary qHTS for delayed death inhibitors of the malarial parasite plastid, 48 hour incubation
Conditions: P. falciparum luciferase growth in erythrocytes; series mostly up to 28.7 µM; activity change, negative = inhibition: at the top concentration
Summary of the method: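 Luminescence readout; reporter = integrated firefly luciferase in P. falciparum. RBC culture at 2% hematocrit, 0.1% parasitemia final, 37 C/5% CO2; decreased signal taken as growth inhibition.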
On the % scale 0 is the no-effect control and ±100 the full control effect; potency means the concentration at half of the fitted maximal effect.

For O=C(CCNC(=O)c1ccccc1Cl)NCc1ccco1, which “activity change, negative = inhibition” value is on record?
Its value is -17.4% (inactive).

For O=C(Nc1ncc([N+](=O)[O-])s1)C1COc2ccccc2O1 (stereo not drawn), which “activity change, negative = inhibition” value is on record?
The value was 53.4% (inactive).

Which “activity change, negative = inhibition” value does the source give for CN(C)CCCN=Cc1c(O)n(Cc2ccco2)c(=O)[nH]c1=O here?
Its value is 27.8% (inactive).

With Cc1ccc(S(=O)(=O)N2CCN(C(=O)c3ccc(-n4cncn4)c([N+](=O)[O-])c3)CC2)cc1 as the compound, how does the “activity change, negative = inhibition” value read?
Its value is -25.4% (inactive).

With COC(=O)/C=C/C(=O)NCc1ccco1 as the compound, how does the “activity change, negative = inhibition” value read?
The value was -12.4% (inactive).

Which “activity change, negative = inhibition” value does the source give for CCc1c(C)nc(N)n2c(SCC(=O)NC3CCCCC3)nnc12 here?
The value was -18.9% (inactive).

For O=C(CN1CCN(C2CCS(=O)(=O)C2)CC1)N1N=C(c2ccc(Cl)cc2)CC1c1ccco1 (stereo not drawn), which “activity change, negative = inhibition” value is on record?
Its value is 28.6% (inactive).

For C[C@H](OC(=O)n1ccnc1)[C@@H]1O[C@@]2(C)CCC[C@@H]1O2, which “activity change, negative = inhibition” value is on record?
Its value is 2.35% (inactive).

For CCN1C(=O)C(=O)N(CC(=O)Nc2cc(C)ccc2C)C1=O, which “activity change, negative = inhibition” value is on record?
The value was -13.3% (inactive).

With CC(C)c1ccc(S(=O)(=O)N2CCN(C(=O)c3ccc(N4CCCC4)c([N+](=O)[O-])c3)CC2)cc1 as the compound, how does the “activity change, negative = inhibition” value read?
Its value is -11.7% (inactive).

Which Potency does the source give for O=C(NC1CCc2ccccc21)C12CN(Cc3ccccc3)CC1C(c1cccc([N+](=O)[O-])c1)=NO2 (stereo not drawn) here?
The Potency was 3.7 µM (active).

For COc1cc(/C=C2\C(=N)N3N=C(CC(=O)N4CCOCC4)SC3=NC2=O)cc(OC)c1OC, which “activity change, negative = inhibition” value is on record?
The value was 29.4% (inactive).

With O=c1oc2ccccc2c(NC2CCCCC2)c1NS(=O)(=O)c1ccc(Cl)cc1 as the compound, how does the “activity change, negative = inhibition” value read?
Its value is 16.6% (inactive).

Which Potency does the source give for Cc1cccc(C)c1Nc1c(-c2ccccc2O)nc2ncccn12 here?
Its Potency is 2.94 µM (active).

For COc1ccc(/C=N/NC(=O)c2ccc3c(c2)OCCO3)c(OC)c1, which “activity change, negative = inhibition” value is on record?
The value was 27.3% (inactive).

With Cc1cccc(CN2CCC(n3nccc3NC(=O)c3ccccc3C)CC2)n1 as the compound, how does the “activity change, negative = inhibition” value read?
Its value is 9.28% (inactive).

Which Potency does the source give for O=C1C=C(c2ccnc3cc(Cl)ccc23)C[C@@H](c2ccc3c(c2)OCO3)C1 here?
Its Potency is 7.38 µM (active).

Which “activity change, negative = inhibition” value does the source give for Cn1c(O)c(C=Nc2ccc3c(c2)CCC3)c(=O)n(C)c1=O here?
Its value is 16.4% (inactive).

Which “activity change, negative = inhibition” value does the source give for Cc1ccc(-n2ncc3c2CCCC3NC(=O)c2cnccn2)cc1C (stereo not drawn) here?
The value was -16.1% (inactive).

With CC1CC(C)CN(c2ccc(S(=O)(=O)N3CCOCC3)cc2)C1 (stereo not drawn) as the compound, how does the “activity change, negative = inhibition” value read?
Its value is 4.74% (inactive).

With COc1ccccc1NC(=O)N1CCCC1C(=O)NCc1cccs1 (stereo not drawn) as the compound, how does the “activity change, negative = inhibition” value read?
The value was -11% (inactive).

For COc1ccccc1C(=O)NCCC(=O)NC(C)CCc1ccccc1 (stereo not drawn), which “activity change, negative = inhibition” value is on record?
Its value is 5.59% (inactive).

Which Potency does the source give for O=C(CCc1ccccc1)Nc1cccc(-c2nnc(-c3ccco3)o2)c1 here?
Its Potency is 10.4 µM (active).

Which “activity change, negative = inhibition” value does the source give for Cn1nccc1C(=O)N1CCCC(C(=O)c2ccc(Oc3ccccc3)cc2)C1 (stereo not drawn) here?
Its value is -24.4% (inactive).

With CC(Sc1nnc(COc2ccccc2)n1-c1ccccc1)C(=O)O (stereo not drawn) as the compound, how does the “activity change, negative = inhibition” value read?
Its value is -26.1% (inactive).

With COC(=O)COc1ccc2c(=O)c(Oc3ccccc3Br)coc2c1 as the compound, how does the “activity change, negative = inhibition” value read?
The value was 13.4% (inactive).

Which “activity change, negative = inhibition” value does the source give for CN(C(=O)CN1C(=O)/C(=C/c2ccc(Cl)cc2)SC1=S)C1CCS(=O)(=O)C1 (stereo not drawn) here?
Its value is -0.4% (inactive).

Which “activity change, negative = inhibition” value does the source give for O=C(C1CC(=O)N(c2ccc(Br)cc2)C1)N1CCCC1 (stereo not drawn) here?
The value was 7.71% (inactive).
